Data as given in PubChem BioAssay AID686978 (National Center for Advancing Translational Sciences (NCATS), 2013).
Out of some 420,000 compounds screened, about 64,000 (15%) were called active. Inconclusive results (about 27%) are left out. Calls come from the whole dose curve; as a rule, active = well fitted inhibition curve with a large enough effect; inconclusive = small, poorly fitted or top-dose-only effect; inactive = flat fitted curve, though single readings scatter. Not all results are given here. Entries that show only a call come without a potency.
Potency is the fitted concentration of half-maximal effect.

Experiment: qHTS for Inhibitors of human tyrosyl-DNA phosphodiesterase 1 (TDP1): qHTS in cells in absence of CPT; note: nearly all actives have a fitted effect of over 55% in size
Details: DT40 Tdp1-/- hTDP1 cells, no CPT, ATP luminescence, 48 h; activity change, negative = growth inhibition: at 46.2 µM (top of the series)
Summary of the method: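 Camptothecin absent (DMSO only). Human TDP1-complemented DT40 knockout cells, 400 cells/well, 37 °C for minimum 48 hr; ATP measured via CellTiter-Glo, 30 min dark incubation, luminescence.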
With `CCn1c(SCC(=O)NCC2CCCO2)nc2cc(S(=O)(=O)N3CCCCC3)ccc21` (stereo not given) the Potency was “inactive”.
For `CC(NC(=O)CN(C)S(=O)(=O)c1ccc(F)cc1)C1CC2CCC1C2` (stereo not given), the Potency was “inactive”.
For `COC(=O)c1ccc(CSc2nc3cc(Cl)ccc3o2)cc1`, the Potency was “inactive”.
For `CSc1ccc(CCNC(=O)c2cnn(-c3ccccc3)c2-n2cccc2)cc1`, the Potency was 14.6 µM (active).
In the case of `CC(C)(CSc1nncn1/N=C/c1ccco1)NS(=O)(=O)c1ccc(Cl)cc1`, the Potency is reported as “inactive”.
With `Cc1ccc(Cl)c(OCC(=O)N2CCc3ccccc3C2)c1` the Potency was “inactive”.
With `Cc1ccc(-n2ncc3c(=O)n(Cc4cccc(C(F)(F)F)c4)cnc32)cc1C` the Potency was “inactive”.
With `Cc1ccc(NC(=O)C/C(N)=N/O)cc1Cl` the Potency was “inactive”.
In the case of `CCOc1cccc(C(=O)Nc2cccnc2)c1`, the Potency is reported as “inactive”.
In the case of `Clc1cc(NC2CCCCC2)ncn1`, the Potency is reported as “inactive”.
For `Cc1cc2nc(-c3ccc(Cl)cc3)c(Cc3cccc(F)c3)n2c(C)c1Br`, the Potency was 23.1 µM (active).
With `O=C(COc1ccccc1F)OCc1cc(=O)n2nc(C3CCCCC3)sc2n1` the Potency was “inactive”.
For `COc1ccc(-c2nc3n(c2Br)CCC3)cc1`, the Potency was “inactive”.
In the case of `CN(CCCNC(=O)CN1C(=O)CC(C)(C)S(=O)(=O)c2ccccc21)C1CCCCC1`, the Potency is reported as “inactive”.
For `O=C(Nc1ccccc1)O/N=C1/CCCc2occc21`, the Potency was “inactive”.
With `O=C(CNC(=O)COc1ccccc1)NCCc1ccccn1` the Potency was “inactive”.
In the case of `CCOC(=O)C(CCOc1cccc(CC)c1)C(=O)OCC`, the Potency is reported as “inactive”.
For `O=C(/C=C/[C@H]1O[C@@H](n2ccc(=O)[nH]c2=O)[C@H](O)[C@@H]1O)NCc1ccccn1`, the Potency was “inactive”.
For `O=C(CSCc1c(Cl)cccc1Cl)NN1C(=O)c2ccccc2C1=O`, the Potency was “inactive”.
In the case of `CCOC(=O)C1(CCOC)CCN(Cc2cc3ccccc3s2)CC1`, the Potency is reported as 16.4 µM (active).
In the case of `CCc1[nH]nc(C(=O)N2CCCC(CO)(Cc3ccc(F)cc3F)C2)c1C` (stereo not given), the Potency is reported as “inactive”.
With `FC(F)(F)c1nnc2ccc(N3CCN(c4ccccc4)CC3)nn12` the Potency was “inactive”.
In the case of `CN(CC(=O)Nc1ccc(S(=O)(=O)N2CCCC2)cc1)Cc1ccc(Cl)c(Cl)c1`, the Potency is reported as 18.4 µM (active).
In the case of `COc1ccc(-c2cc(C(F)(F)F)nc(SCC(=O)Nc3ccc4c(c3)OCO4)n2)cc1OC`, the Potency is reported as “inactive”.
For `CCOc1ccc(N(CC(=O)Nc2ccccc2F)S(=O)(=O)c2c(C)[nH]c(=O)[nH]c2=O)cc1`, the Potency was “inactive”.
In the case of `CCOC(=O)c1ccccc1NC(=O)CCc1c(C)nc2c(c1C)c(=O)n(C)c(=O)n2C`, the Potency is reported as “inactive”.
With `COc1ccc(CCNC(=O)CCC(=O)NC2CCCCC2)cc1OC` the Potency was “inactive”.
For `CCN(CC)C(=O)C1=C(C)N(Cc2ccc(F)cc2)C(=O)C(CC(=O)NC2CCCC2)C1` (stereo not given), the Potency was “inactive”.
With `Cn1c(=O)c(=O)n(C)c2cc(S(=O)(=O)NCCc3ccccc3)ccc21` the Potency was “inactive”.
In the case of `Cc1cc2nc(-c3ccco3)c(Cc3cccc(F)c3)n2c(C)c1Br`, the Potency is reported as 16.4 µM (active).
With `Cc1nn(C)cc1S(=O)(=O)N1CCN(c2ccc(F)cc2)CC1` the Potency was “inactive”.
With `ClC/C=C/C[n+]1ccccc1Cl` the Potency was “inactive”.
In the case of `O=C(NCCC1=CCCCC1)c1ccc(-n2cncn2)cc1`, the Potency is reported as “inactive”.
With `CC(C(=O)O)c1ccc(C2CCCCC2)c2ccccc12` (stereo not given) the Potency was “inactive”.
In the case of `C=C(C)COc1ccc(-c2n[nH]c(C)c2-c2ccccc2)c(O)c1`, the Potency is reported as 16.4 µM (active).
With `Cc1nc2ccccc2nc1N/N=C/c1ccc(O)cc1O` the Potency was 4.11 µM (active).
In the case of `COC(=O)C(C)n1cnc2c(nnn2-c2ccc(F)cc2)c1=O` (stereo not given), the Potency is reported as “inactive”.
With `COC(=O)c1c(-c2cccs2)csc1NC(=O)CSc1ncnc2sc(C)c(C)c12` the Potency was 20.6 µM (active).
For `CCCCN1C(=O)/C(=C2/C=CC=CN2C)SC1=S`, the Potency was “inactive”.
In the case of `Cc1ccccc1CN1C(=O)CSCC1(C)C(=O)Nc1c(C)cccc1C` (stereo not given), the Potency is reported as “inactive”.
In the case of `Cc1ccc(C(=O)Nc2ccccc2C(=O)NC2CCCCC2)cc1S(=O)(=O)N1CCOCC1`, the Potency is reported as 18.4 µM (active).
In the case of `C/C(=N\NC(=S)NC(C)C)c1ccc(C(C)(C)C)cc1`, the Potency is reported as 20.6 µM (active).
For `Cc1ccc(C(C)(C)C)c(OCCCCN2CCCC2)c1`, the Potency was 29.1 µM (active).
With `COc1cccc(-n2cc3c(c2-c2ccccc2)c(=O)n(C)c(=O)n3C)c1` the Potency was 11.6 µM (active).
In the case of `O=C(NCCOc1ccccc1)c1ccccc1`, the Potency is reported as “inactive”.
For `CC(C)NC(=S)NN=C1CCCCCCCCCCC1`, the Potency was 13 µM (active).
In the case of `Cc1c(C)n(Cc2ccc(Cl)cc2)c2ccc(C(=O)NCCCN3CCOCC3)cc12`, the Potency is reported as 18.4 µM (active).
With `CCS(=O)(=O)Nc1ccc(C2=NN(S(=O)(=O)c3ccc(F)cc3)C(c3ccco3)C2)cc1` (stereo not given) the Potency was “inactive”.
For `Cc1cn(C)c(CC(=O)NCc2ccc(Cl)cc2)c1C(=O)O`, the Potency was “inactive”.
With `O=C(NCCC1CCCCN1S(=O)(=O)c1ccc(F)cc1)C(=O)NC1CC1` (stereo not given) the Potency was “inactive”.
For `COC1=CC(=O)OC(C)(c2ccccc2)C1` (stereo not given), the Potency was “inactive”.
For `CCc1ccc(NC2Nc3cc(C)nn3S2)cc1` (stereo not given), the Potency was “inactive”.
In the case of `CC(C)Nc1ncnc2c1nnn2Cc1ccccc1`, the Potency is reported as “inactive”.
In the case of `Cc1ccc(N2CC(NC(=O)Cc3cccs3)CC2=O)cc1` (stereo not given), the Potency is reported as “inactive”.
For `CC(C)(C)NC(=O)NC(=O)COC(=O)Cn1c(C(F)(F)F)nc2ccccc21`, the Potency was “inactive”.
With `O=C(Nn1cnc2ccccc2c1=O)c1ccccc1` the Potency was “inactive”.
In the case of `O=C(COc1ccccc1)Nc1cc2c3c(c1)CC(=O)N3CCC2`, the Potency is reported as “inactive”.
In the case of `O=C(N/N=C/c1cccc(OCc2ccccc2)c1)c1ccc(Br)o1`, the Potency is reported as “inactive”.
In the case of `COc1ccc(C(=O)CN2C(=O)NC3(CCc4ccccc43)C2=O)c(OC)c1` (stereo not given), the Potency is reported as “inactive”.
With `O=C(c1c(F)cccc1Cl)N1CCN(c2ccccn2)CC1` the Potency was “inactive”.
For `CC(C)Cn1cnc2c1c(=O)n(CC(O)c1ccccc1)c(=O)n2CC(C)C` (stereo not given), the Potency was “inactive”.
For `Cc1ccc(S(=O)(=O)N2CCOCC2)cc1NC(=O)c1ccncc1`, the Potency was “inactive”.
With `CCn1c(O)c(N=NC2=NC(=O)CS2)c2cc(C)ccc21` the Potency was “inactive”.
In the case of `O=C(COc1ccc(Cl)cc1[N+](=O)[O-])N1CCCCC1`, the Potency is reported as “inactive”.
In the case of `Cc1cc(NC(=O)CSCc2nc(-c3cccc(Cl)c3)oc2C)no1`, the Potency is reported as “inactive”.
For `O=C(O)CC(c1ccccc1F)N1Cc2ccccc2C1=O` (stereo not given), the Potency was “inactive”.
For `CCOc1ccc(S(=O)(=O)N/N=C(\C)c2ccc(Cl)c(Cl)c2Cl)cc1`, the Potency was “inactive”.
With `COc1ccc(OCCn2ccnc2C)cc1` the Potency was “inactive”.
With `Cc1nonc1C(=O)N/N=C/c1ccc(O)cc1` the Potency was “inactive”.
For `Cc1ccccc1-c1nc(NC(C)C)nc2cc(-c3ccccc3)sc12`, the Potency was 20.6 µM (active).
For `COc1ccc(CN2C(=O)CN=C2Nc2ccc(C)cc2C)cc1`, the Potency was “inactive”.
With `Cc1ccc(C(C(=O)NCC2CCCO2)N(C(=O)c2snc(C(N)=O)c2N)c2ccc(C(C)C)cc2)o1` (stereo not given) the Potency was 18.4 µM (active).
For `O=C(NCc1cccnc1)C(=O)Nc1nc(-c2ccccc2)cs1`, the Potency was “inactive”.
In the case of `COCC(=O)N=Nc1c(O)[nH]c2ccccc12`, the Potency is reported as “inactive”.
For `CCN(CC(=O)Nc1ccc(OC)cc1)C(=O)CSCc1ccc(C)cc1`, the Potency was “inactive”.
For `O=C(NC(Cc1ccc(O)cc1)C(=O)O)/C(=C/c1ccccc1)NC(=O)c1ccccc1` (stereo not given), the Potency was “inactive”.
In the case of `CCC1=Nc2cc(C(=O)NCC(C)c3ccccc3)ccc2Sc2ccc(C)cc21` (stereo not given), the Potency is reported as 23.1 µM (active).
With `CCCCN1C(=O)C(CC(=O)NCc2cccs2)CC(C(=O)N2CCCCCC2)=C1C` (stereo not given) the Potency was “inactive”.
For `O=P(O)(CP(=O)(c1ccccc1)c1ccccc1)c1ccccc1`, the Potency was “inactive”.
With `CNC(=O)c1ccc(NC(=O)c2cccc(C(F)(F)F)c2)cc1` the Potency was “inactive”.
For `C=CCc1c(C)nc2cc(-c3ccccc3)[nH]n2c1=O`, the Potency was “inactive”.
In the case of `O=C(CSc1nnc(CN2CCCC2)n1-c1ccc(F)cc1)c1ccc2c(c1)OCO2`, the Potency is reported as 20.6 µM (active).
With `O=C(c1ccc2c(c1)C(=O)N(Cc1ccncc1)C2=O)N1CCN(S(=O)(=O)c2ccc(OC(F)(F)F)cc2)CC1` the Potency was “inactive”.
In the case of `CCn1c(CNC(=O)c2ccc(OC)c(OC)c2)nnc1SCC(=O)Nc1ccccc1`, the Potency is reported as “inactive”.
For `O=C(Cc1c(F)cccc1Cl)Nc1ccc(-n2cnnn2)cc1`, the Potency was “inactive”.
In the case of `CC(C)(O)C#Cc1ncc(C(F)(F)F)cc1Cl`, the Potency is reported as “inactive”.
In the case of `O=C(/C=N/O)Nc1ccccc1`, the Potency is reported as “inactive”.
With `O=C(/C=C/c1ccc(Cl)cc1Cl)NCc1ccco1` the Potency was “inactive”.
For `Cc1ccc(NNC(=O)c2c(F)cccc2Cl)cc1Cl`, the Potency was “inactive”.
For `Cc1ccc(S(=O)(=O)N2[C@@H](Cc3ccccc3)CO[C@H]2CC(=O)OCc2ccccc2)cc1`, the Potency was 23.1 µM (active).
For `CC(=O)NC(CC(=O)Nc1ccc(S(=O)(=O)N2CCOCC2)cc1)c1ccccc1` (stereo not given), the Potency was “inactive”.
In the case of `COc1cc(C(=O)Nc2cc(C(F)(F)F)ccc2-n2cncn2)cc(OC)c1OC`, the Potency is reported as “inactive”.
With `COc1ccc(NC(=O)C2=NNC(=O)CC2)cc1S(=O)(=O)N1CCCCC1` the Potency was “inactive”.
With `Cc1ccc(S(=O)(=O)N2CCCC2CO)cc1` (stereo not given) the Potency was “inactive”.
With `Cc1nc2c(C(=O)NCc3ccc4c(c3)OCO4)c[nH]n2c(=O)c1Cc1ccccc1F` the Potency was “inactive”.
In the case of `C/C(=N\NC(=O)Cc1ccc(Br)cc1)c1cccnc1`, the Potency is reported as “inactive”.
In the case of `O=C(CN1CCN(S(=O)(=O)c2cc(Cl)ccc2Cl)CC1)c1ccc(O)c(O)c1`, the Potency is reported as 2.59 µM (active).
With `CCOC(=O)c1c(C)[nH]c(=S)c(C#N)c1-c1ccccc1` the Potency was “inactive”.
With `C/C(=N\NC(=O)c1ccoc1C)c1ccccc1O` the Potency was 11.6 µM (active).
For `C=CCOC(=O)C1=C(C)NC(SCC(=O)OCC)=C(C#N)C1c1ccc(C)cc1` (stereo not given), the Potency was “inactive”.
For `C=CCC(CC=C)(C(N)=O)c1ccccc1`, the Potency was “inactive”.
With `O=C1CCCC2=C1C(c1cccs1)CC(=O)N2c1ccc(F)cc1` (stereo not given) the Potency was “inactive”.
With `C[C@@H]1CN([C@H](C)CO)C(=O)c2cc(Br)cnc2O[C@@H]1CN(C)Cc1cncnc1` the Potency was “inactive”.
In the case of `NS(=O)(=O)c1ccc(Nc2nc(-c3ccccc3)cs2)cc1`, the Potency is reported as “inactive”.
With `COc1cccc(C(=O)NCCS(=O)(=O)NCC2CCCO2)c1` (stereo not given) the Potency was “inactive”.
